Test results published in the supplement of paper PMC7765376.
Structures can show the parent of a compound that is named as a salt. Over roughly 1,500 compounds, “Excess HSA synergy score (sum over dose matrix of excess over highest single agent)” has its median near 43; the lowest 2% begin near -900. The full list was thinned out, with the lowest values kept by preference.

System: PEO-1
Test: Excess HSA synergy score (sum over dose matrix of excess over highest single agent) (score (summed % response)); higher = less synergy / more antagonism (negative = synergy)
Conditions: 72 h, read-out: viability/apoptosis luminescence (CellTiter-Glo or Caspase3-Glo / not stated per table)
[1] = matrix design: 6x6, 5-fold dilutions (primary screen)
[2] = matrix design: 10x10, 9-step dilutions (confirmatory)

Row | Structure (SMILES) | Excess HSA synergy score [1] | Excess HSA synergy score [2]
1 | CN1CCc2c(c3ccccc3n2Cc2ccc(C(=O)NO)cc2)C1 [Tubastatin A] + CC[C@H](NC(=O)[C@H](C)NC)C(=O)N1C[C@@H](O)C[C@H]1Cc1c(-c2[nH]c3cc(F)ccc3c2C[C@@H]2C[C@H](O)CN2C(=O)[C@H](CC)NC(=O)[C@H](C)NC)[nH]c2cc(F)ccc12 [Birinapant] | -71.8 | 
2 | CC(C)(C)[C@H](NC(=O)c1ccc(N)c(Cl)c1)C(=O)N1CCC[C@H]1C(=O)N[C@H](C#N)CC(=O)O + CC[C@H](NC(=O)[C@H](C)NC)C(=O)N1C[C@@H](O)C[C@H]1Cc1c(-c2[nH]c3cc(F)ccc3c2C[C@@H]2C[C@H](O)CN2C(=O)[C@H](CC)NC(=O)[C@H](C)NC)[nH]c2cc(F)ccc12 [Birinapant] | 307 | 
3 | COc1ccc(-c2cc3nccn3c(Nc3ncccc3C(N)=O)n2)cc1OC + CC[C@H](NC(=O)[C@H](C)NC)C(=O)N1C[C@@H](O)C[C@H]1Cc1c(-c2[nH]c3cc(F)ccc3c2C[C@@H]2C[C@H](O)CN2C(=O)[C@H](CC)NC(=O)[C@H](C)NC)[nH]c2cc(F)ccc12 [Birinapant] | 38 | 
4 | Cn1cc(C[C@@H](N)C(=O)O)c2ccccc21 [Indoximod] + CC[C@H](NC(=O)[C@H](C)NC)C(=O)N1C[C@@H](O)C[C@H]1Cc1c(-c2[nH]c3cc(F)ccc3c2C[C@@H]2C[C@H](O)CN2C(=O)[C@H](CC)NC(=O)[C@H](C)NC)[nH]c2cc(F)ccc12 [Birinapant] | 168 | 
5 | COC(=O)N[C@H](C(=O)N[C@@H](Cc1ccccc1)[C@@H](O)CN(Cc1ccc(-c2ccccn2)cc1)NC(=O)[C@@H](NC(=O)OC)C(C)(C)C)C(C)(C)C [Atazanavir sulfate] + CC[C@H](NC(=O)[C@H](C)NC)C(=O)N1C[C@@H](O)C[C@H]1Cc1c(-c2[nH]c3cc(F)ccc3c2C[C@@H]2C[C@H](O)CN2C(=O)[C@H](CC)NC(=O)[C@H](C)NC)[nH]c2cc(F)ccc12 [Birinapant] | 154 | 
6 | NC1(c2ccc(-c3nc4ccn5c(=O)[nH]nc5c4cc3-c3ccccc3)cc2)CCC1 + CC[C@H](NC(=O)[C@H](C)NC)C(=O)N1C[C@@H](O)C[C@H]1Cc1c(-c2[nH]c3cc(F)ccc3c2C[C@@H]2C[C@H](O)CN2C(=O)[C@H](CC)NC(=O)[C@H](C)NC)[nH]c2cc(F)ccc12 [Birinapant] | 208 | 
7 | Cc1[nH]c(/C=C2\C(=O)Nc3ccccc32)c(C)c1CCC(=O)O [Orantinib] + CC[C@H](NC(=O)[C@H](C)NC)C(=O)N1C[C@@H](O)C[C@H]1Cc1c(-c2[nH]c3cc(F)ccc3c2C[C@@H]2C[C@H](O)CN2C(=O)[C@H](CC)NC(=O)[C@H](C)NC)[nH]c2cc(F)ccc12 [Birinapant] | 23.6 | 
8 | CN(C)C(=O)c1ccc(S(=O)(=O)c2ccc(NC(=O)[C@@](C)(O)C(F)(F)F)c(Cl)c2)cc1 + CC[C@H](NC(=O)[C@H](C)NC)C(=O)N1C[C@@H](O)C[C@H]1Cc1c(-c2[nH]c3cc(F)ccc3c2C[C@@H]2C[C@H](O)CN2C(=O)[C@H](CC)NC(=O)[C@H](C)NC)[nH]c2cc(F)ccc12 [Birinapant] | 50.1 | 
9 | COc1ccc(C(C)=O)c(O)c1 [Paeonol] + CC[C@H](NC(=O)[C@H](C)NC)C(=O)N1C[C@@H](O)C[C@H]1Cc1c(-c2[nH]c3cc(F)ccc3c2C[C@@H]2C[C@H](O)CN2C(=O)[C@H](CC)NC(=O)[C@H](C)NC)[nH]c2cc(F)ccc12 [Birinapant] | 176 | 
10 | COc1cc([C@@H]2c3cc4c(cc3[C@@H](O[C@@H]3O[C@@H]5CO[C@@H](C)O[C@H]5[C@H](O)[C@H]3O)[C@H]3COC(=O)[C@H]23)OCO4)cc(OC)c1O [Etoposide] + CC[C@H](NC(=O)[C@H](C)NC)C(=O)N1C[C@@H](O)C[C@H]1Cc1c(-c2[nH]c3cc(F)ccc3c2C[C@@H]2C[C@H](O)CN2C(=O)[C@H](CC)NC(=O)[C@H](C)NC)[nH]c2cc(F)ccc12 [Birinapant] | -89.6 | 
11 | COc1cc([C@@H]2c3cc4c(cc3[C@@H](O[C@@H]3O[C@@H]5CO[C@@H](c6cccs6)O[C@H]5[C@H](O)[C@H]3O)[C@H]3COC(=O)[C@H]23)OCO4)cc(OC)c1O [Teniposide] + CC[C@H](NC(=O)[C@H](C)NC)C(=O)N1C[C@@H](O)C[C@H]1Cc1c(-c2[nH]c3cc(F)ccc3c2C[C@@H]2C[C@H](O)CN2C(=O)[C@H](CC)NC(=O)[C@H](C)NC)[nH]c2cc(F)ccc12 [Birinapant] | -151 | -1360
12 | Cn1cc(CNCC2CCN(c3ncc(C(=O)NO)cn3)CC2)c2ccccc21 [Quisinostat] + CC[C@H](NC(=O)[C@H](C)NC)C(=O)N1C[C@@H](O)C[C@H]1Cc1c(-c2[nH]c3cc(F)ccc3c2C[C@@H]2C[C@H](O)CN2C(=O)[C@H](CC)NC(=O)[C@H](C)NC)[nH]c2cc(F)ccc12 [Birinapant] | -161 | -1370
13 | Nc1cccc(-c2cc3c(Oc4cccc(O)c4)ncnc3[nH]2)c1 + CC[C@H](NC(=O)[C@H](C)NC)C(=O)N1C[C@@H](O)C[C@H]1Cc1c(-c2[nH]c3cc(F)ccc3c2C[C@@H]2C[C@H](O)CN2C(=O)[C@H](CC)NC(=O)[C@H](C)NC)[nH]c2cc(F)ccc12 [Birinapant] | 63.5 | 
14 | NC(=O)c1cnc(-c2ccc(C3(N)CCC3)cc2)c(-c2ccccc2)c1 + CC[C@H](NC(=O)[C@H](C)NC)C(=O)N1C[C@@H](O)C[C@H]1Cc1c(-c2[nH]c3cc(F)ccc3c2C[C@@H]2C[C@H](O)CN2C(=O)[C@H](CC)NC(=O)[C@H](C)NC)[nH]c2cc(F)ccc12 [Birinapant] | 61.1 | 
15 | C[C@@]12C[C@@]3(O)O[C@@H](O1)[C@]1(COC(=O)c4ccccc4)[C@H]3C[C@@]12O[C@@H]1O[C@H](CO)[C@@H](O)[C@H](O)[C@H]1O [Paeoniflorin] + CC[C@H](NC(=O)[C@H](C)NC)C(=O)N1C[C@@H](O)C[C@H]1Cc1c(-c2[nH]c3cc(F)ccc3c2C[C@@H]2C[C@H](O)CN2C(=O)[C@H](CC)NC(=O)[C@H](C)NC)[nH]c2cc(F)ccc12 [Birinapant] | 211 | 
